# Assay results as given in PubChem BioAssay AID1159580 (chemical genetic matrix, 2015).
# In all, about 5,500 compounds went through this assay and about 2,000 (36%) were called active. About 18% were inconclusive and are not listed. The list shows a part of the results. Values without a mark were called inactive. No stated cut-off is given here; in the data, active means normalized growth mostly below about 0.91 (no sharp cut-off); inconclusive means no clear call, values can overlap the other calls; inactive means mostly above about 0.92.
# Assay: chemical genetic growth profiling, strain panel (AID 1159580);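 further: tested at 20 µM; growth read once vehicle control cultures reached saturation at 30 °C; 1 = growth at the plate median or of vehicle wells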
# Settings: S. cerevisiae deletion strains, growth OD
# [1] = locus YDL101C, strain DUN1, stronger effect = lower value
# [2] = locus YHR030C, strain SLT2, stronger effect = lower value
structure (smiles),measurement,setting,value
O=C(NCc1ccc2c(c1)OCO2)c1cc2ccccc2s1,normalized growth,"locus YAR019C, strain CDC15, stronger effect = lower value",0.858 (active)
same,normalized growth,"locus YBL105C, strain PKC1, stronger effect = lower value",0.867 (active)
same,normalized growth,"locus YBR135W, strain CKS1, stronger effect = lower value",0.87 (active)
same,normalized growth,"locus YBR136W, strain MEC1, stronger effect = lower value",0.866 (active)
same,normalized growth,"locus YBR160W, strain CDC28, stronger effect = lower value",0.873 (active)
same,normalized growth,"locus YDL017W, strain CDC7, stronger effect = lower value",0.877 (active)
same,normalized growth,"locus YDL028C, strain MPS1, stronger effect = lower value",0.9
same,normalized growth,[1],0.912
same,normalized growth,"locus YDL108W, strain KIN28, stronger effect = lower value",0.888 (active)
same,normalized growth,"locus YDL132W, strain cdc53, stronger effect = lower value",0.851 (active)
same,normalized growth,"locus YDL214C, strain PRR2, stronger effect = lower value",0.58 (active)
same,normalized growth,"locus YDR052C, strain DBF4, stronger effect = lower value",0.933
same,normalized growth,"locus YDR054C, strain cdc34, stronger effect = lower value",0.648 (active)
same,normalized growth,"locus YDR226W, strain ADK1, stronger effect = lower value",0.874 (active)
same,normalized growth,"locus YDR477W, strain SNF1, stronger effect = lower value",0.422 (active)
same,normalized growth,"locus YER123W, strain YCK3, stronger effect = lower value",0.396 (active)
same,normalized growth,"locus YER133W, strain GLC7, stronger effect = lower value",0.298 (active)
same,normalized growth,"locus YFL009W, strain cdc4, stronger effect = lower value",0.858 (active)
same,normalized growth,"locus YFL029C, strain CAK1, stronger effect = lower value",0.852 (active)
same,normalized growth,"locus YFR003C, strain YPI1, stronger effect = lower value",0.872 (active)
same,normalized growth,"locus YFR019W, strain FAB1, stronger effect = lower value",0.625 (active)
same,normalized growth,"locus YFR028C, strain CDC14, stronger effect = lower value",0.864 (active)
same,normalized growth,"locus YGR040W, strain KSS1, stronger effect = lower value",0.459 (active)
same,normalized growth,"locus YGR052W, strain FMP48, stronger effect = lower value",0.406 (active)
same,normalized growth,"locus YGR092W, strain DBF2, stronger effect = lower value",0.3 (active)
same,normalized growth,[2],0.14 (active)
same,normalized growth,"locus YHR079C, strain IRE1, stronger effect = lower value",0.178 (active)
same,normalized growth,"locus YHR082C, strain KSP1, stronger effect = lower value",0.571 (active)
same,normalized growth,"locus YHR205W, strain SCH9, stronger effect = lower value",0.678
same,normalized growth,"locus YIL147C, strain SLN1, stronger effect = lower value",0.871 (active)
same,normalized growth,"locus YJL095W, strain BCK1, stronger effect = lower value",0.144 (active)
same,normalized growth,"locus YJL128C, strain PBS2, stronger effect = lower value",0.854
same,normalized growth,"locus YJL157C, strain FAR1, stronger effect = lower value",0.622 (active)
same,normalized growth,"locus YJR016C, strain ILV3, stronger effect = lower value",0.87 (active)
same,normalized growth,"locus YJR066W, strain TOR1 (second series), stronger effect = lower value",0.155 (active)
same,normalized growth,"locus YJR066W, strain TOR1, stronger effect = lower value",0.432 (active)
same,normalized growth,"locus YKL048C, strain ELM1, stronger effect = lower value",0.443 (active)
same,normalized growth,"locus YKL067W, strain YNK1, stronger effect = lower value",0.675 (active)
same,normalized growth,"locus YKL101W, strain HSL1, stronger effect = lower value",0.573 (active)
same,normalized growth,"locus YKL193C, strain SDS22, stronger effect = lower value",0.882 (active)
same,normalized growth,"locus YKL203C, strain TOR2, stronger effect = lower value",0.258 (active)
same,normalized growth,"locus YLR113W, strain HOG1, stronger effect = lower value",0.626 (active)
same,normalized growth,"locus YLR133W, strain CKI1, stronger effect = lower value",0.675 (active)
same,normalized growth,"locus YLR403W, strain SFP1, stronger effect = lower value",0.583 (active)
same,normalized growth,"locus YML070W, strain DAK1, stronger effect = lower value",0.54 (active)
same,normalized growth,"locus YMR001C, strain CDC5, stronger effect = lower value",0.837 (active)
same,normalized growth,"locus YMR205C, strain PFK2 (second series), stronger effect = lower value",0.692 (active)
same,normalized growth,"locus YMR277W, strain FCP1, stronger effect = lower value",0.829 (active)
same,normalized growth,"locus YNL006W, strain LST8, stronger effect = lower value",0.849 (active)
same,normalized growth,"locus YNL020C, strain ARK1, stronger effect = lower value",0.663 (active)
same,normalized growth,"locus YNL161W, strain CBK1, stronger effect = lower value",0.868 (active)
same,normalized growth,"locus YNL183C, strain NPR1, stronger effect = lower value",0.322 (active)
same,normalized growth,"locus YNL207W, strain RIO2, stronger effect = lower value",0.822 (active)
same,normalized growth,"locus YNL222W, strain SSU72, stronger effect = lower value",0.853 (active)
same,normalized growth,"locus YNL307C, strain MCK1 (second series), stronger effect = lower value",0.205 (active)
same,normalized growth,"locus YOL078W, strain AVO1, stronger effect = lower value",0.842 (active)
same,normalized growth,"locus YOL136C, strain PFK27, stronger effect = lower value",0.429 (active)
same,normalized growth,"locus YOR061W, strain CKA2, stronger effect = lower value",0.589 (active)
same,normalized growth,"locus YOR119C, strain RIO1, stronger effect = lower value",0.273 (active)
same,normalized growth,"locus YOR231W, strain MKK1, stronger effect = lower value",0.369 (active)
same,normalized growth,"locus YOR329C, strain SCD5, stronger effect = lower value",0.856 (active)
same,normalized growth,"locus YPL031C, strain PHO85, stronger effect = lower value",0.392 (active)
same,normalized growth,"locus YPL153C, strain RAD53, stronger effect = lower value",0.224 (active)
same,normalized growth,"locus YPL204W, strain HRR25, stronger effect = lower value",0.3 (active)
same,normalized growth,"locus YPL209C, strain IPL1, stronger effect = lower value",0.868 (active)
same,normalized growth,"locus YPL256C, strain CLN2, stronger effect = lower value",0.558 (active)
same,normalized growth,"locus YPR025C, strain CCL1, stronger effect = lower value",0.863 (active)
same,normalized growth,"locus YPR106W, strain ISR1, stronger effect = lower value",0.882 (active)
same,normalized growth,"locus YPR111W, strain DBF20, stronger effect = lower value",0.868 (active)
same,normalized growth,"strain NNK1, stronger effect = lower value",0.835 (active)
same,normalized growth,"strain TSCII, stronger effect = lower value",0.799 (active)
O=C(O)C1c2ccccc2C(=O)N(Cc2ccc3c(c2)OCO3)C1c1cccnc1 (centres undefined),normalized growth,"locus YAL013W, strain DEP1, stronger effect = lower value",1.02
same,normalized growth,"locus YBR229C, strain ROT2, stronger effect = lower value",1.01
same,normalized growth,"locus YCL061C, strain MRC1, stronger effect = lower value",0.994
same,normalized growth,[1],1.01
same,normalized growth,"locus YDL134C, strain PPH21, stronger effect = lower value",0.993
same,normalized growth,"locus YDR150W, strain NUM1, stronger effect = lower value",0.978
same,normalized growth,"locus YEL061C, strain CIN8, stronger effect = lower value",1.04
same,normalized growth,"locus YGR078C, strain PAC10, stronger effect = lower value",1.04
same,normalized growth,[2],1.05
same,normalized growth,"locus YHR087W, strain rtc3, stronger effect = lower value",1.01
same,normalized growth,"locus YJR043C, strain POL32, stronger effect = lower value",0.996
same,normalized growth,"locus YJR075W, strain HOC1, stronger effect = lower value",1.03
same,normalized growth,"locus YKL190W, strain CNB1, stronger effect = lower value",0.989
same,normalized growth,"locus YLR039C, strain RIC1, stronger effect = lower value",1.01
same,normalized growth,"locus YLR058C, strain SHM2 (second series), stronger effect = lower value",0.997
same,normalized growth,"locus YLR085C, strain ARP6, stronger effect = lower value",1.02
same,normalized growth,"locus YLR262C, strain YPT6, stronger effect = lower value",0.971
same,normalized growth,"locus YML094W, strain GIM5, stronger effect = lower value",1.04
same,normalized growth,"locus YMR219W, strain ESC1, stronger effect = lower value",1
same,normalized growth,"locus YMR263W, strain SAP30, stronger effect = lower value",1
same,normalized growth,"locus YNL128W, strain TEP1, stronger effect = lower value",0.993
same,normalized growth,"locus YNL153C, strain GIM3, stronger effect = lower value",1.01
same,normalized growth,"locus YNL298W, strain CLA4 (second series), stronger effect = lower value",1.04
same,normalized growth,"locus YNL322C, strain KRE1, stronger effect = lower value",1.02
same,normalized growth,"locus YNR030W, strain Alg12, stronger effect = lower value",1
same,normalized growth,"locus YPL055C, strain LGE1, stronger effect = lower value",1.03
same,normalized growth,"locus YPL241C, strain CIN2, stronger effect = lower value",0.971
same,normalized growth,"locus YPR135W, strain CTF4, stronger effect = lower value",0.982
